Bioassay records: PubChem, National Center for Advancing Translational Sciences (NCATS)
HT1080-NT tox – qHTS for induction of synthetic lethality in tumor cells producing 2HG: qHTS for the HT-1080-NT fibrosarcoma cell line; hit rate 1.6% among 360,000; Potency, µM (titrated, usually from 46.1 µM), for the others: at the top dose activity, negative = less viability, hits mostly cytotoxic; HT-1080-NT fibrosarcoma viability, CellTiter-Glo ATP luminescence, 48 h; AID 686970, 2013;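 further: NT is the 2HG producing partner of a matched IDH1 knockdown line; 0% = DMSO-treated cells and -100% = media-only wells without cells; nearly all actives have a fitted effect of over 55% in size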
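HT-1080-NT; 750 cells/well; 5% FBS RPMI; 48 h compound, 37 degrees C; CellTiter-Glo luminescence; curve fitting and curve-class assignment.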
HT1080 IDH1KD tx – qHTS for induction of synthetic lethality in tumor cells producing 2HG: qHTS for the HT-1080-IDH1KD cell line. hit rate 2% among 360,000. HT-1080 IDH1 knockdown viability, ATP luminescence, 48 h. Potency, µM (doses to about 46.1 µM), for the others: at the top dose activity, negative = toxicity, hits mostly cytotoxic;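 further: 0% = DMSO wells and -100% = cell-free medium wells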
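CellTiter-Glo luminescence after 48 h compound exposure at 37 degrees C of IDH1-knockdown HT-1080 cells in 5% FBS RPMI. %Activity scaled between DMSO wells and cell-free media wells, with curves fitted and assigned curve classes.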
KB-V1 MDR tox – qHTS assay for MDR1-selective chemotherapeutics: Primary screen using the drug-selected MDR subline cells KB-V1. hit rate 3.4% among 400,000. Potency, µM (top dose mostly 46.1 µM), most hits filed as cytotoxic. KB-V1 MDR cells viability, CellTiter-Glo, 72 h. AID 1347076, 2019; further: on the % scale 0 is the no-effect control and ±100 the full control effect; nearly all actives have a fitted effect of over 60% in size
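qHTS viability screen in drug-selected KB-V1 MDR cells: 72 h compound treatment at 37 degrees C, ATP luminescence end point.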
MCF10A rereplic – A quantitative high throughput screen for small molecules that induce DNA re-replication in MCF 10a normal breast cells. MCF 10A DNA re-replication, Hoechst nuclear intensity, 48 h. Potency, µM (doses to about 46.1 µM), inactives show top-dose activity, positive = re-replication, most hits filed as activators. hit rate 2.9% among 350,000. AID 624296, 2012; further: % of control where 0% means no effect; nearly all actives have a fitted effect of over 50% in size
SW480 rerep – A quantitative high throughput screen for small molecules that induce DNA re-replication in SW480 colon adenocarcinoma cells; hit rate 1.8% among 340,000; SW480 DNA re-replication, Hoechst DNA content imaging, 48 h; Potency, µM (top dose mostly 46.1 µM), without a hit: at the highest dose re-replication activation, usual class: activators; further: % of control where 0% means no effect; nearly all actives have a fitted effect of over 55% in size
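Image-based DNA-content assay: after two days of treatment, nuclei were labelled with the DNA dye Hoechst and imaged, and hits were compounds raising the count of nuclei showing high fluorescence intensity.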
KB-3-1 cytotox – qHTS assay for MDR1-selective chemotherapeutics: Primary screen using the parental adenocarcinoma cell KB-3-1 | Potency, µM (doses to about 46.1 µM), actives largely listed as cytotoxic | KB-3-1 viability, CellTiter-Glo ATP luminescence, 72 h | AID 1347075, 2019 | hit rate 1.4% among 400,000; further: on the % scale 0 is the no-effect control and ±100 the full control effect; nearly all actives have a fitted effect of over 60% in size
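KB-3-1 cells, DMEM (no phenol red) + 10% FBS; compound by pin transfer, 72 h, 37 °C. Readout: CellTiter-Glo luminescence after 10 min. Data normalized, curve-fitted.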
Numbers without * were called inactive; i = inactive; ? = inconclusive; / = no result given; ! = repeats disagree; [ ] = another dose, or the depositor's remark. This is a sample that favours compounds with a hit; in the whole collection about 8% have one here. The call rests on the fitted dose curve; in most records, active means well fitted curve in the direction sought with a large enough effect; inconclusive means small, poorly fitted or top-dose-only effect, or another doubt; inactive means no such curve, though single readings can be large; an effect the other way counts as inactive or inconclusive. Potency means the concentration at half of the fitted maximal effect.

SMILES	HT1080-NT tox	HT1080 IDH1KD tx	KB-V1 MDR tox	MCF10A rereplic	SW480 rerep	KB-3-1 cytotox
Cc1cc(NN)nc2ccc(Cl)cc12	-6.3%	-5.1%	13µM*	18.4%	?	?
COc1ccc(CCc2cc(OC)c(OC)c(OC)c2)cc1	1.64µM*	?	2.59µM*	1.84µM*	?	0.517µM*
CC(C)CNC(=O)c1ccccc1NC(=O)c1ccccc1N(C)S(=O)(=O)c1ccccc1	-2.1%	-0.1%	i	-6.0%	-1.5%	i
COc1cc(OC)c(OC)cc1CNC(=O)c1ccc(COc2ccccc2)cc1	-3.2%	-25.6%	11.6µM*	7.7%	2.5%	?
O=c1oc2ccccc2c(N2CCCCC2)c1CN1CCCC1	6.9%	-18.2%	23.1µM*	4.1%	-6.3%	i
C[C@@H](NC(=O)CN(c1ccccc1)S(=O)(=O)N(C)C)c1ccccc1	/	/	i	/	/	i
Cc1ccc(NC(=O)C(NC2CCCc3ccccc32)c2ccccc2)cc1Cl (stereo not given)	-5.4%	-26.0%	i	1.3µM*	?	?
O=C(N/N=C/c1cccs1)c1cc(C2CC2)nc2ccccc12	?	?	?	8.2µM*	18.4µM*	18.4µM*
COc1ccc(OC)c(NC(=O)CSc2n[nH]c(-c3ccccc3Cl)n2)c1	/	/	?	/	/	i
CC1CCN(C(=S)Nc2ccc(F)cc2)CC1	-26.3%	-43.7%	?	?	-4.4%	?
O=C(CSc1ncccc1-c1nc2ccccc2[nH]1)N1CCCCC1	3.8%	4.5%	5.17µM*	2.4%	-1.8%	i
COc1ccc(-c2cc(=S)ss2)cc1	/	/	/	5.2%	-4.3%	/
Cc1c(C(=O)NCc2ccc3c(c2)OCCO3)sc(=O)n1Cc1ccc(S(=O)(=O)N(C)C)cc1	-1.3%	?	9.2µM*	/	/	?
Cc1ccc(NS(=O)(=O)c2ccc(-c3cnc(C4CC4)o3)cc2)cc1N(C)C	/	/	i	/	/	i
CC(=O)c1ccc(OCCCC(=O)Nc2cc(S(=O)(=O)N(C)C)ccc2C)cc1	0.9%	-1.1%	23.1µM*	-3.5%	16.4µM*	?
Cc1cccc(Nc2nc(N)c([N+](=O)[O-])c(N3CC(C)OC(C)C3)n2)c1 (stereo not given)	3.7%	4.5%	i	0.5%	-9.3%	?
COc1cccc(CNC(=O)C2CCCCN2S(=O)(=O)c2ccc(F)cc2)c1 (stereo not given)	/	/	i	/	/	i
COc1cccc(-n2c(-c3ccco3)nc3c(cnn3-c3ccc(C)cc3)c2=O)c1	/	/	i	/	/	?
NC(=O)C1CCN(C(=O)c2cc(-c3ccc(Cl)s3)nc3ccccc23)CC1	-19.5%	-22.8%	i	?	18.4µM*	i
COc1ccccc1N(C)S(=O)(=O)c1ccc(Cl)c(C(=O)NC2=NCCS2)c1	1.8%	1.8%	?	-2.9%	-0.8%	i
CCOc1ccc(S(=O)(=O)NCCC(=O)N2CCN(c3ncccn3)CC2)cc1	3.3%	-2.8%	18.4µM*	-8.9%	-10.4%	i
Cc1ccc(S(=O)(=O)c2cn(C)c3cc(N4CCCC(C)C4)c(F)cc3c2=O)c(C)c1 (stereo not given)	/	/	i	/	/	i
C=CCn1cnc2c(c1=O)c1nc3ccccc3nc1n2/N=C/c1cccc(OC)c1OC	15.7%	?	23.1µM*	1.1%	-0.9%	i
CCOc1ccc(-c2cc(C(=O)N3CCN(c4ccccn4)CC3)c3ccccc3n2)cc1	?	?	?	?	?	4.11µM*!
O=C(O)c1ccc(N/N=C/C2=Cc3ccccc3OC2)cc1	?	?	i	14.6µM*	?	i
SMILES	HT1080-NT tox	HT1080 IDH1KD tx	KB-V1 MDR tox	MCF10A rereplic	SW480 rerep	KB-3-1 cytotox
CCOC(=O)c1ccc(Oc2nc(N(C)C)nc(N(C)C)n2)cc1	1.2%	-2.6%	i	-1.2%	0.1%[9.22 µM]	i
Cc1ccc(NC(=O)C(Cc2ccccc2)NS(=O)(=O)c2cccc3nsnc23)c(C)c1 (stereo not given)	/	/	?	/	/	i
O=C(Nc1ccc(S(=O)(=O)N2CCCC2)cc1)c1ccc(OCC2CCCO2)cc1 (stereo not given)	?	?	?	13.6%	-2.3%	20.6µM*
COc1ccc(C2CC(=O)c3cnc(NC(=O)c4ccccc4)nc3C2)c(OC)c1 (stereo not given)	-16.1%	-26.2%	?	20.6µM*	?	?
Cc1ccccc1-n1c(SCC(=O)N2CCC(C(=O)O)CC2)nnc1-c1ccncc1	11.9%	-3.0%	i	-2.0%	-6.9%	i
COc1ccc(/C=N\NC(=O)c2ccccc2Br)cc1COc1c(F)c(F)cc(F)c1F	-17.4%	?	/	4.61µM*	?	/
O=C(NC1CCN(Cc2ccccc2)CC1)c1cccc(S(=O)(=O)Nc2cc(C(F)(F)F)ccc2Cl)c1	-1.6%	-10.8%	23.1µM*	?	27.8%	?
Cc1cc(C(=O)COc2ccccc2C(N)=O)c(C)n1C1CC1	5.3%	3.2%	i	0.581µM*	-8.2%	i
Cc1ccc(S(=O)(=O)/N=C2\C=C(NS(=O)(=O)c3ccccc3)C(=O)c3ccccc32)cc1	?	?	i	?	99.2%	i
O=C(c1cccc(S(=O)(=O)N2CCOCC2)c1)N1CCCCCC1	18.0%	5.4%	?	-2.7%	-4.2%	i
CCOc1ccc(S(=O)(=O)N2CCN=C2c2ccccc2)cc1	?	-27.0%	11.6µM*	20.6µM*	7.31µM*	?
O=C(Nc1ncccn1)c1cc([N+](=O)[O-])cc([N+](=O)[O-])c1	12.1%	20.7%	i	?	-7.4%	i
C#CCOc1ccc(C2C3=C(COC3=O)Nc3cc4c(cc32)OCO4)cc1OC (stereo not given)	0.0461µM*	0.092µM*	4.61µM*	?	0.517µM*	?
Cc1nc2c(-c3ccccc3)c(C)nn2c(C)c1CCC(=O)NCc1ccc(Cl)cc1	/	/	i	/	/	i
